Among all 2,100 compounds or so, about 940 (45%) were called active. Another 48% or so got no clear call; they are omitted. Calls come from the whole dose curve; as a rule, active = well fitted inhibition curve with a large enough effect; inconclusive = small, poorly fitted or top-dose-only effect; inactive = no such curve, though single readings can be large or run the other way. The set was probably picked from earlier hits. The list shows a part of the results.
Potency is the fitted concentration of half-maximal effect.

A short description of the assay: Confirmatory qHTS for Inhibitors of ATXN expression.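 For activity change, negative = inhibition: 0% = DMSO vehicle wells and -100% = medium-only wells without cells.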 Note: nearly all actives have a fitted effect of over 65% in size. Particulars: ATXN2-luciferase reporter cells, luminescence, 24 h; series mostly up to 11.5 µM; activity change, negative = inhibition: at the top concentration. The source says: PI: Daniel Scoles Ph.D. University of Utah School of Medicine, Salt Lake City, Utah MLPCN Grant: NS073009 Spinocerebellar ataxia type 2 (SCA2) is a multisystem neurodegenerative disease caused by a dominantly acting mutation leading to expansion of a polyQ domain in the ataxin-2 protein (ATXN2). SCA2 patients develop progressive ataxia and later lose function in other neuronal systems. Prominent parkinsonian signs develop in some patients. Like many neurodegenerative disorders, no symptomatic or disease-modifying treatments are known. The primary objective of the proposed research is to identify compounds inhibiting ATXN2 expression and to test them for efficacy in SCA2 mouse models. We have developed a cell-based assay paired with an in vivo mouse model using identical luciferase expression constructs. This approach takes advantage of an ATXN2-luciferase transgene, with the luciferase gene flanked by the upstream and downstream portions of the ATXN2 gene. Here we describe a 5-7 dose quantitative high thoroughput screen (qHTS) for compounds lowering ATXN2 expression. We screened the NIH Molecular Libraries Small Molecule Repository (MLSMR) and NCGC's mechanistically annotated (MIPE) and drug repurposing (NPC) collections of compounds for lowering expression of an ATXN2-luciferase reporter in HEK-293 cells. The assay is a multiplexed cell viability assay to ensure target reduction in the absence of cytotoxicity. Secondary qHTS assays included a CMV-luciferase reporter expressed in HEK-293 cells as well as a biochemical assay using recombinant luciferase to detect inhibitors of the reporter enzyme. Compounds that inhibit ATXN2 expression but is not cytotoxic were selected for confirmatory and secondary screens.
PROTOCOL TABLE (as described by Inglese J, Shamu CE and Guy RK. 2007) SEQUENCE No. (e.g., 1, 2, 3, etc.); PARAMETER (e.g., Cells, Incubation, Reagent, etc.); VALUE; DESCRIPTION. 1; Cells; 4 uL; white, solid bottom, 1536-well Greiner assay plate. 2; Incubation; 2 hr; 37 degree C in 5% humidified CO2. 3; Compounds; 23 nL; Kalypsis pintool (Wako USA) equipped with a 1536-well pin head. 4; Incubation; 24 hr; 37 degree C in 5% humidified CO2. 5; Reagent; 1 uL; Gly-Phe-7-Amino-4-trifluoromethylcoumarin. 6; Incubation; 30 min; 37 degree C in 5% humidified CO2. 7; Detection; Fluorescence; ViewLux plate reader (PerkinElmer). 8; Reagent; 3 uL; SteadyGlo luciferase solution (Promega). 9; Incubation; 5 min; room temperature. 10; Detection; Luminescence; ViewLux plate reader (PerkinElmer). NOTES (numbers refer to Sequence numbers above) 1. […] expressing ATXN2-luciferase reporter were suspended in phenol-red free DMEM and dispensed in assay plates using a Multidrop Combi dispenser (Thermo Fisher Scientific). Wells containing medium only were plated on each plate, and values were used to normalize (100% inhibition) in the luciferase and CellTiter-Fluor assays. 2. Assay plates were incubated. Evaporation was prevented by covering assay plates with metal lids containing holes to allow gas diffusion. 3. Compounds were added in a dose response manner with the final concentrations of 57, 11.4, 2.28, 0.46, 0.091, 0.018, 0.0037 uM. Vehicle-only plates, with DMSO being pin-transferred to columns 5-48, were inserted uniformly at the beginning and the end of each library to monitor and record any shifts in assay performance. 5. 125 uM Gly-Phe-7-Amino-4-trifluoromethylcoumarin (MP Biomedicals) working concentration was used at a final concentration of 25 uM. 7. To assess cell viability; the assay plates were read using the ViewLux high-throughput CCD imager (PerkinElmer), wherein single end-point fluorescence measurement was acquired (excitation 405/10; emission 540/25 nm). 8. Detection reagent SteadyGlo Luciferase (Promega) was added to the assay plate. 10. Luminescence is then measured on the ViewLux imager equipped with a clear emission filter using a 2 sec exposure. […]
In general terms: Quantitative high-throughput screening tests each substance at several concentrations.
Take `Cc1ccc(NS(=O)(=O)c2ccc(C(=O)NNC(=O)c3ccccc3O)cc2)cc1`: the Potency is 14.1 µM (active). As to `COc1cc(C)c(C(=O)CC(=O)c2c(C)cc(OC)cc2C)c(C)c1`, the “activity change, negative = inhibition” value was -2.99% (inactive). On the same count and under the same terms, the same measure for `Cc1ccc(Cc2cnc(N3C(=N)SC(C)C3=O)s2)cc1` (configuration not stated): -5.04% (inactive).

Take `CC1Cc2cc(-c3csc(NC(=O)Cc4cccs4)n3)ccc2N1S(C)(=O)=O` (configuration not stated): the Potency was 3.98 µM (active). Still for that read-out and setting: the same measure for `O=C(N/N=C\c1cc(Cl)ccc1O)c1ccc(S(=O)(=O)N2CCCCC2)cc1`: 0.708 µM (active). Same read-out and setting: the figure for `COc1ccccc1N(CC(=O)N/N=C(\C)c1ccccc1O)S(=O)(=O)c1ccc(C)cc1` is 15.8 µM (active); for `CCOc1ccc(S(=O)(=O)NCCC(=O)N2CC=C(c3ccccc3)CC2)cc1` it is 12.6 µM (active); for `CC[C@H]1CN2CCc3cc(OC)c(OC)cc3[C@@H]2C[C@@H]1C[C@H]1NCCc2cc(OC)c(OC)cc21` it is 0.0447 µM (active). The same measure, in the same setting: the same measure for `NC(Cc1ccc(C(F)(F)F)cc1)c1csc(Nc2nccc(C(F)(F)F)n2)n1` (configuration not stated): 3.55 µM (active); for `O=C(COc1ccc(F)cc1)N/N=C/c1cccc2cccnc12`: 3.55 µM (active).

Consider `COc1ccc(/C=C/C(=O)Nc2cccc(S(=O)(=O)N3CCCC3)c2)cc1OC`, for which the “activity change, negative = inhibition” value was -15.2% (inactive). Turning to `COc1ccccc1NC(=S)NC(=O)c1ccc(Cn2cc(Br)cn2)cc1`, the “activity change, negative = inhibition” value was -19.7% [at 57.5 µM] (inactive). In the case of `CN(C)CCNCCCNc1c2ccccc2nc2cccc([N+](=O)[O-])c12`, the Potency is 0.0891 µM (active). For the compound `CCOC(=O)[C@H]1[C@H]2COc3ccc(OC)cc3[C@@H]2N2C(=O)c3cc(OC)c(OC)cc3NC(=O)[C@@]12C`, the “activity change, negative = inhibition” value is -9.99% (inactive). `COC1=CC(=O)C=C(OC)C1(O)CC(C)=O`: the “activity change, negative = inhibition” value was -9.18% [at 57.5 µM] (inactive). For `O=C(N/N=C/c1ccc([N+](=O)[O-])s1)c1ccccc1Br`, the Potency was 14.1 µM (active). The same measure, in the same setting: the same measure for `O=C(NCc1ccccc1)C1=C[C@@H](c2csc3ccccc23)C[C@@H](OCCCCO)O1`: 3.55 µM (active); for `CCOC(=O)c1c2ccc(OCC(=O)N/N=C/c3ccc(C)cc3)cc2n2ccccc12`: 11.2 µM (active). Take `Cn1c(/C=C/c2ccc(Cl)cc2Cl)c([N+](=O)[O-])c(=O)n(C)c1=O`: the Potency is 11.2 µM (active). Take `CC(C(=O)c1ccc(-c2ccccc2)cc1)[n+]1cccc(NC(=O)c2ccccc2)c1` (configuration not stated): the “activity change, negative = inhibition” value is -17.3% (inactive). As to `c1cc2c(cc1-c1cnc3n1CCC3)OCCO2`, the Potency was 12.6 µM (active). With `COc1ccc(/C=N/NC(=O)c2nc(-c3ccccc3)n(-c3ccccc3)n2)c(O)c1`, the Potency is 3.98 µM (active). On to `Nc1c2ccccc2nc2ccccc12`, for which the Potency is 3.55 µM (active). Consider `NS(=O)(=O)c1ccc(Sc2nc3ccccc3s2)c([N+](=O)[O-])c1`, for which the Potency was 2.24 µM (active). `Cc1ccc(NC(=O)CSc2n[nH]c(-c3ccccn3)n2)cc1`: the Potency is 2.82 µM (active).

In the case of `O=C(/C=C/Nc1ccc(S(=O)(=O)Nc2ncccn2)cc1)c1ccc(Cl)c(Cl)c1`, the “activity change, negative = inhibition” value was -22.7% [at 57.5 µM] (inactive).

In the case of `COc1ccc2nc(C)cc(Nc3ccc(N4CCOCC4)cc3)c2c1`, the Potency is 15.8 µM (active). The same measure, in the same setting: the same measure for `COc1ccc2c(c1)[nH]c1c(=O)n(/N=C/C3C(C)C=C(C)CC3C)c(=O)[nH]c12` (configuration not stated): 14.1 µM (active). For `COc1ccc(-c2nn(-c3ccccc3)cc2C(=O)NC(=S)NNC(=O)c2ccncc2)cc1`, the Potency is 15.8 µM (active). Same read-out and setting: the same measure for `CC(C)CC(N)c1csc(NC(=O)Nc2ccccc2C(C)(C)C)n1` (configuration not stated): 3.16 µM (active); for `CC(=NNC(=O)c1ccncc1)c1ccc2ccccc2c1O`: 1.12 µM (active). Still for that read-out and setting: the same measure for `O=C(NC1=CC(=O)c2ccccc2C1=O)c1ccccc1`: 14.1 µM (active); for `O=C(Nc1ccc(N2CCN(C(=O)c3ccccc3)CC2)c(Cl)c1)c1ccc(Br)o1`: 2.51 µM (active). Turning to `Cc1sc(NC(=O)c2cc(-c3ccc(Cl)cc3)nc3ccccc23)c(C(N)=O)c1C`, the Potency was 7.08 µM (active). Regarding `Cc1ccc(/C=C2\SC(=S)N(CCCC(=O)Nc3ccccc3C(=O)O)C2=O)cc1`, the Potency was 2.24 µM (active). Consider `CCOC(=O)C1CCN(c2ncnc3c2cnn3-c2ccc(Cl)cc2)CC1`, for which the Potency was 1.26 µM (active). On the same count and under the same terms, the same measure for `CCC(c1nnnn1C1CCCC1)N(Cc1cccs1)Cc1cc2cc(C)ccc2[nH]c1=O` (configuration not stated): 28.2 µM (active); for `NC(=O)N/N=C/c1c(O)ccc2oc3c(c12)CCCC3`: 14.1 µM (active). On the same count and under the same terms, the same measure for `O=[N+]([O-])c1ccc(NC(c2ccccc2)c2ccc3cccnc3c2O)cc1` (configuration not stated): 1.26 µM (active); for `CC(=O)Oc1ccc(N(C(C)=O)S(=O)(=O)c2ccc(C)cc2)c2ccccc12`: 3.16 µM (active); for `Oc1ccc(Cl)c2cccnc12`: 28.2 µM (active). Same read-out and setting: the same measure for `CCC(=O)NC(c1ccco1)c1cc(Cl)c2cccnc2c1O` (configuration not stated): 2.82 µM (active); for `O=C(CSc1n[nH]c(-c2ccccn2)n1)Nc1ccccc1`: 15.8 µM (active).

As for `COc1ccccc1-c1cc2nc(-c3ccccc3)cc(N3CCN(C(=O)c4ccoc4)CC3)n2n1`, the Potency was 12.6 µM (active). Same read-out and setting: the same measure for `Cc1ccc(C(C)C)c(OCc2ccc(C(=O)N/N=C/c3ccc(O)cc3O)cc2)c1`: 1.58 µM (active).

`COc1ccc2c(-c3ccc(S(N)(=O)=O)cc3)c(-c3ccc(S(C)(=O)=O)cc3)sc2c1`: the Potency is 28.2 µM (active). In the case of `COc1ccc(C(=O)Nc2nc(-c3ccc(S(=O)(=O)N4CCOCC4)cc3)cs2)cc1`, the Potency was 1.78 µM (active). With `Cc1nc(C(F)(F)F)c(C(=O)N/N=C(\N)c2ccccn2)s1`, the Potency was 14.1 µM (active).

With `COc1ccc(/C=C2\CN(Cc3ccccc3)C/C(=C\c3ccc(OC)c(O)c3)C2=O)cc1O`, the Potency is 3.98 µM (active). As to `ClC(Cl)(Cl)c1nc2ccccc2n2nncc12`, the Potency was 2.82 µM (active). Same read-out and setting: the figure for `O=C(Nc1cccc2c1CCCC2)c1cc([N+](=O)[O-])ccc1Cl` is 15.8 µM (active).

For `Cc1nc2ccc(NC(=O)c3cccc(S(=O)(=O)N(C)c4ccccc4)c3)cc2s1`, the Potency is 3.98 µM (active). The same measure, in the same setting: the same measure for `Cc1cc(C)c2nc(NNC(=O)c3ccc(S(=O)(=O)N4CCc5ccccc5C4)cc3)sc2c1`: 3.16 µM (active). Still for that read-out and setting: the same measure for `CC(C)(O)C#Cc1ccc([C@@H]2C[C@H]3CN(c4ccccc4)C(=O)[C@]34CCCN24)s1`: 5.01 µM (active). As for `O=C(NNC(=O)C(c1ccccc1)c1ccccc1)c1ccccn1`, the Potency is 3.16 µM (active).

Regarding `COc1cc(NC(=O)N2CCc3nc(Nc4cc(Cl)cc(Cl)c4)ncc3C2)cc(OC)c1OC`, the Potency is 3.98 µM (active). On the same count and under the same terms, the same measure for `COc1ccc(-c2csc(NC(=O)c3ccccc3NS(=O)(=O)c3ccc(F)c(F)c3)n2)cc1`: 1.78 µM (active).

The record behind these values is PubChem BioAssay AID1745848 (National Center for Advancing Translational Sciences (NCATS), 2022).
